The list is not random: actives were taken first. Their share in the collection is about 2.5%.
ASK1 inh – inhibitors of human ASK1 kinase; Q99683; AlphaScreen MKK6 phosphorylation by ASK1, luminescence; inhibition, % at 7.44 µM; 22,000 tested, 0.99% active; AID 1159602; in the data active means inhibition above about 35%;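 further: 0% = median of compound wells and 100% = no enzyme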
ULK1 primary – blocks human autophagy kinase ULK1; AlphaScreen Atg13 phosphorylation by ULK1, luminescence; AID 1259251; inhibition, % at 5.96 µM; O75385; 30,000 tested, 1.9% active; in the data active means inhibition above about 43%;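 further: 0% = median of compound wells and 100% = no enzyme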
Target sequence (O75385 whole entry, looked up): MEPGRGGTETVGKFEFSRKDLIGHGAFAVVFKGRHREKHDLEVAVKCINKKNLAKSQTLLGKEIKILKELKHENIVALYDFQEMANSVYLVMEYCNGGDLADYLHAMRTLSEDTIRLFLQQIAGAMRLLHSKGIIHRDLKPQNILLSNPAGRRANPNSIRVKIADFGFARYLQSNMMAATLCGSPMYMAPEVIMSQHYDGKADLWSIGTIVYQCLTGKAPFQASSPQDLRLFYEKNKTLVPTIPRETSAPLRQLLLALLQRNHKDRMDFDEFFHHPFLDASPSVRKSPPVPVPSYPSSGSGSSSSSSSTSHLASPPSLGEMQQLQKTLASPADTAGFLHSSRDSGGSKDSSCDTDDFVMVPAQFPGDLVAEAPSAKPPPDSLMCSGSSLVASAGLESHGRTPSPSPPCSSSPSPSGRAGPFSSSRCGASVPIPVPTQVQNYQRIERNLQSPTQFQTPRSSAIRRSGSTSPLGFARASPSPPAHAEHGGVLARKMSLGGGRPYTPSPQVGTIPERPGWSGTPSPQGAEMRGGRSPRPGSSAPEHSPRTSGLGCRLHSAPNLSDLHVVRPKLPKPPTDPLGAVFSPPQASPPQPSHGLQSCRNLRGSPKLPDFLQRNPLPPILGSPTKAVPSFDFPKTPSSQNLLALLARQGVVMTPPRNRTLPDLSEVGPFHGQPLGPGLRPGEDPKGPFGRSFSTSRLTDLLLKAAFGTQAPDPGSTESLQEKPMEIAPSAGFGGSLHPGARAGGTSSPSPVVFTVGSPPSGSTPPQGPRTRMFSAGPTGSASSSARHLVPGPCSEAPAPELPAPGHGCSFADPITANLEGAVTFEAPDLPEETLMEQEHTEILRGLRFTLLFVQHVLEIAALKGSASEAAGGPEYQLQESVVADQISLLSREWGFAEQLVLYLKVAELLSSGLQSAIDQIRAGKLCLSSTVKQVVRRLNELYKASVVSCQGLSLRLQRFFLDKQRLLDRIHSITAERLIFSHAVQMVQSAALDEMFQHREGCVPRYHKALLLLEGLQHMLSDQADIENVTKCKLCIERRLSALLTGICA
* marks the source's active call; other numbers are inactive results; . = no result given; ! = a repeat was not active.

SMILES | ASK1 inh | ULK1 primary
O=C(NCCCN1CCCC1=O)c1cccc(NCCCN2CCCC2=O)c1 | 2.4 | -12.8
CCCNc1nc(Nc2nc3ccccc3n2C)nc2c1ncn2CCN1CCCC1=O | -13.9 | 0.7
C/C=C(\CC(NCCCCC(OC)OC)c1ccccc1)C[Si](C)(C)C (centres undefined) | -9.9 | -13.9
c1cc(-n2cnc3c(Nc4ccc5c(c4)OCO5)nc(NCc4ccc5c(c4)OCO5)nc32)cs1 | 17.0 | 0.3
O=C(NCCc1ccccc1)c1ccc2cncc(-c3ccccc3)c2n1 | . | 54.9*
COC(=O)CCC(=O)NNC(=O)c1c(O)c2ccccc2[nH]c1=O | . | 2.3
COc1cnc(Nc2ccc(N3CCOCC3)cc2)nc1-c1ccc(S(C)(=O)=O)cc1 | 16.4 | 45.5*
Nc1ccc(-c2ccnc(Nc3ccc(S(N)(=O)=O)cc3)n2)cc1 | -12.6 | 8.1
NNCCc1ccccc1 | . | -10.0
CN(C)c1ccc(O)c2c1C[C@H]1C[C@H]3[C@H](N(C)C)C(=O)C(C(N)=O)=C(O)[C@@]3(O)C(=O)C1=C2O | . | 10.1
CCN(CC)C(=O)C1CCCN(c2nc(NCCc3ccc(OC)cc3)c3cc(OC)c(OC)cc3n2)C1 (centres undefined) | 10.6 | 23.2
CC(C)N(CCNc1nc(Nc2cnccn2)nc2c1ncn2C1CCCCC1)C(C)C | -22.4 | 3.3
Nc1cccc(-c2nccc(NC3CC3)n2)c1 | -13.9 | -8.2
OCc1ccccc1Nc1ccnc(Nc2ccc(N3CCOCC3)cc2)c1 | -3.2 | 6.5
CC(=O)N1CCN(C(=O)c2ccc(Nc3nccc(-c4ccccc4)n3)cc2)CC1 | 3.1 | -8.8
CN(c1ncccc1CNc1nc(Nc2ccc3c(c2)CC(=O)N3)ncc1C(F)(F)F)S(C)(=O)=O | 25.8 | 78.1*
O=C(Nc1ccc(N2CCOCC2)cc1)c1ccc2nc(Nc3ccccn3)sc2c1 | -31.8 | 51.5*
CN(C)C(=O)c1ncccc1Nc1cc(Nc2ccc3c(c2)CC(=O)N3)ncc1C(F)(F)F | -10.6 | 39.9
CC(C)n1cnc2c(Nc3ccc(N4CCOCC4)cc3)nc(-c3cccc(N)c3)nc21 | 4.4 | 25.5
CC(C)N1CCN(c2ncn(-c3ccc(Nc4ncc5ccc(-c6cnn(C)c6)c(Cl)c5n4)cc3)n2)CC1 | -16.3 | 91.0*
Cc1onc(-c2nc(Nc3ccc(-n4cnc(N5CCOCC5)n4)cc3)ncc2Cl)c1-c1cnn(C)c1 | 14.4 | -22.2
Cc1nc(Nc2ccccc2)cc(-c2cncc(-c3ccccc3)c2)n1 | . | -0.2
COc1cnc(Nc2ccc(N3CCOCC3)cc2)nc1Nc1ccccc1C(N)=O | -83.5 | 85.3*
COc1cc(Nc2ncnc3nc(-c4ccc(C(N)=O)cc4)[nH]c23)cc(OC)c1OC | 25.2 | 5.6
Cc1ncn(-c2ccc(Nc3ncc4cccc(-c5cncc(C(=O)N6CCOCC6)c5)c4n3)cc2)n1 | 13.7 | -0.3
SMILES | ASK1 inh | ULK1 primary
Cc1cncc2cccc(S(=O)(=O)N3CCCNC[C@@H]3C)c12 | -9.1 | 81.2*!
O=C1/C(=C/c2cccs2)CCC/C1=C\c1cccs1 | . | 81.7*
CCCCCCCCCCCCN1CCCCCC1=O | . | 9.1
CS(=O)(=O)c1cccc(CNc2cc(Nc3ccc(N4CCCC4=O)cc3)ncc2C(F)(F)F)c1 | 14.1 | 23.8
COc1cc(Nc2nc(-c3ccc(N4CCOCC4)nc3)nc3c2ncn3C(C)C)cc(OC)c1OC | 12.8 | -13.2
O=C1CCCN1CCCNc1cc(Nc2ncccn2)ncn1 | -4.0 | -6.1
Cc1ccc(-c2cccc3cnc(Nc4ccc(C(=O)N5CCCC5)cc4)nc23)cn1 | -14.1 | 63.2*
CC(N)(Cc1ccc(O)c(O)c1)C(=O)O (centres undefined) | . | 84.8*
Cn1nnc(-c2ccc(Nc3nccc(-c4ccc5nc(C6CC6)[nH]c(=O)c5c4)n3)cc2)n1 | -21.8 | 44.4*
O=C(NCc1ccccc1)c1ccccc1Nc1ccnc(Nc2ccc(N3CCOCC3)cc2)c1 | 12.5 | 2.1
O=C(Nc1ccc(N2CCOCC2)cc1)c1cnc(N2CCOCC2)s1 | 4.0 | 44.8*
CN(c1ncccc1CNc1cc(Nc2ccc3c(c2)CC(=O)N3)ncc1C(F)(F)F)S(C)(=O)=O | 12.1 | 30.9
Nc1cccc(-c2cccc(C(=O)NCc3nc4ccccc4[nH]3)c2)c1 | 2.7 | -8.2
CC(C)n1cnc2c(Nc3ccccc3)nc(Nc3ccc(-n4ccnc4)cc3)nc21 | 0.1 | 56.0*
Cc1cncc2cccc(NC3CCN(C(=O)[C@H](C)O)CC3)c12 | -8.9 | 9.9
CCCCC(=O)Nc1ccccc1-c1nnn(CC(=O)Nc2ccc(C)cc2)n1 | . | -6.9
CCCCCCCCCCCCOS(=O)(=O)O | . | 19.3
CNC(=O)c1cc(F)ccc1Nc1cc(Nc2cccc(OC)c2)ncc1C(F)(F)F | 0.4 | 83.8*
CN1CCN(C(=O)c2ccc(-c3nc(Nc4ccc(N5CCOCC5)cc4)c4ncn(C5CCCCC5)c4n3)cc2)CC1 | 13.0 | 0.7
COc1ccc2c(c1)CC(C(=O)Nc1ccc(-c3ccncc3)cc1SCCC(=O)N(C)C)CO2 (centres undefined) | 2.4 | -7.4
CNC(=O)c1ccccc1Nc1cc(Nc2ccc3[nH]cc(C4=CCNCC4)c3c2)ncc1C(F)(F)F | 28.2 | -37.8
COc1ccc(CCNc2nc(-c3ccc(OC)nc3)nc3c2ncn3Cc2ccc(C(F)(F)F)cc2)cc1 | 12.3 | -1.2
FC(F)(F)c1cccc(CNc2ccnc(N3CCN(c4ccccn4)CC3)n2)c1 | -3.0 | -53.2
c1cc(N2CCOCC2)ccc1Nc1nc(NCCN2CCOCC2)c2ncn(C3CCCCC3)c2n1 | 15.5 | 0.4
Clc1cnc(Nc2ccc(-n3cnc(N4CCOCC4)n3)cc2)nc1-c1cn[nH]c1 | -33.1 | 77.2*
SMILES | ASK1 inh | ULK1 primary
CNC(=O)c1ncccc1Nc1cc(Nc2ccc3[nH]ncc3c2)ncc1C(F)(F)F | 5.5 | 23.9
CCCCCCn1c(SCCO)nc2c1c(=O)[nH]c(=O)n2C | . | -13.0
CC(=O)Nc1ccc(Nc2nc(-c3cccc(N)c3)nc3c2ncn3C(C)C)cc1 | 5.3 | 35.0
COc1ccc(-c2cncc(C(=O)Nc3ccccc3)c2)cn1 | 8.3 | -5.5
COc1cc(N2CCOCC2)ccc1Nc1cc(Nc2ccccc2C(N)=O)c(C(F)F)cn1 | -30.6 | 82.9*
Oc1ccc(CCNc2ccnc(Nc3ccccn3)n2)cc1 | 3.5 | -15.7
OCC1CCCN1c1nc(Nc2ccc(N3CCOCC3)cc2)c2ncn(-c3ccccc3)c2n1 (centres undefined) | -37.3 | 61.2*
Oc1cc(O)cc(O)c1 | . | 6.7
COc1ccc(/C=C(\C(=O)N2CCN(C)CC2)n2ccccc2=O)cc1OC | . | 2.2
c1ccc(Nc2nc(Nc3ccncc3)nc3c2ncn3-c2ccsc2)cc1 | -8.8 | 35.0
O=C(c1ccc(Nc2nccc(-c3ccc4nc(C5CC5)[nH]c(=O)c4c3)n2)cc1)N1CCCC1 | -70.6 | 84.1*
CC(=O)c1cccc(-c2nc(Nc3ccc(N4CCOCC4)cc3)c3ncn(C(C)C)c3n2)c1 | 24.5 | 55.7*
CC(=O)Nc1ccc(NC(=O)c2ccnc(-c3ccc(C(=O)NC4CC4)cc3)c2)cc1 | 7.2 | 44.2*
Cn1nccc1Nc1nc(C(=O)NCc2cccc(C(F)(F)F)c2)cs1 | -8.0 | -5.2
CNC(=O)c1ccccc1Nc1cc(Nc2ccc(C(=O)N(C)C)cn2)ncc1C(F)(F)F | -7.8 | 88.9*
c1cc(-n2cnc(N3CCOCC3)n2)ccc1Nc1ncc2cc(-c3cn[nH]c3)ccc2n1 | 8.8 | 11.4
Cc1cccc(OCc2nc3ccc(-c4ccnc(N)n4)cc3[nH]2)c1 | 7.7 | 67.6*
Cn1ccc(-c2ccccc2Nc2ccnc(Nc3ccc(N4CCOCC4)cc3)c2)n1 | 19.4 | -3.8
